Test results reported in PubChem BioAssay.
Results filed as inconclusive are left out. Calls of active or inactive are those of the source.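 The calls were made as follows, unless noted: active = efflux inhibition above 0.42, the validation set average plus 4 SD; inconclusive = no clear call, values can overlap the other calls; inactive = the rest.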

Columns and labels:
[1] = rapamycin-like changes in RPL19A-GFP expression – cell-based, S. cerevisiae, multiplex flow cytometry, primary screen (AID 1862; in the data active = percent of DMSO control GFP below about 86%;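 also: lower values mimic rapamycin by blocking the RPL19A rise seen in DMSO cells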); settings: S. cerevisiae RPL19A-GFP strain, flow cytometry fluorescence, 3 h; at 10 µM; stronger effect = lower value
[2] = TOR pathway GLN3 branch reporter MEP2-GFP changes – S. cerevisiae, multiplex flow cytometry, primary screen (AID 1867;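 active = GFP response, as percent of the DMSO control, above the screen-wide mean plus 3 SD, about 139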;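 also: median GFP channel fluorescence of barcode-gated MEP2-GFP cells measured by flow cytometry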); settings: S. cerevisiae MEP2-GFP strain, 3 h, at 10 µM, stronger effect = higher value, 100% means same as DMSO wells
[3] = TOR pathway RTG branch CIT2 reporter changes – S. cerevisiae, GFP fusion, multiplex flow cytometry, primary screen (AID 1870;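 active = percent response above a set limit, the screen-wide mean plus 3 SD, cut at about 130% in these data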;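 also: barcoded CIT2-GFP strain pooled with four other GFP strains with rapamycin as positive control; median GFP fluorescence per well over plate mean of DMSO wells so 100% = DMSO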); settings: S. cerevisiae CIT2-GFP expression, 3 h, at 10 µM, stronger effect = higher value
[4] = TOR pathway LAP4-GFP level changes – S. cerevisiae, multiplex flow cytometry, primary screen (AID 1873;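 active = GFP signal, as percent of the solvent control, above the screen mean plus 3 SD, about 149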); settings: S. cerevisiae LAP4-GFP expression, 3 h, at 10 µM, stronger effect = higher value
[5] = yeast AGP1-GFP level changes, GLN3 branch – cell-based, multiplex flow cytometry, S. cerevisiae, primary screen (AID 1887;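 active = GFP signal above the screen-wide mean plus 3 SD, that is over about 124.5% of the solvent control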;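 also: AGP1-GFP fusion strain of S. cerevisiae within a five-strain barcoded multiplex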); settings: 3 h, at 10 µM, stronger effect = higher value
[6] = reduced mouse 2C T cell binding to pMHC/ICAM-1 vesicles – MLPCN validation set, flow cytometry, LFA-1/ICAM-1 modulator project, pilot screen (AID 2523;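 active = response below a set limit, under 55% cells CD8-positive and vesicle-bound, and CD8 cells' 90th-percentile brightness under 279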;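 as to vesicle binding response: mean PE anti-B7-1 fluorescence of CD8+ cells relative to row control; 100% = QL9-loaded vesicles with DMSO vehicle in the same plate row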); settings: 2C mouse CD8+ T cells, at 7 µM, stronger effect = lower value; double positive events: measured here: CD8+/vesicle+ event percentage
[7] = target: Integrin beta-1 (Homo sapiens) + Integrin alpha-4 (Homo sapiens) (UniProt P13612+P05556); assay: alpha4beta1 integrin LIBS antibody binding reduction – U937 cells, HUTS-21 mAb, flow cytometry, validation set, VLA-4 allosteric modulator project, pilot screen (AID 2674;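 active = inhibition above 50%, about 3 SD of the validation set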;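 also: antibody binding induced by the VLA-4 ligand LDV present at three times its Kd; 0% = LDV ligand with antibody and no compound and 100% = antibody without LDV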); settings: HUTS-21 LIBS mAb binding, at 6.7 µM, stronger effect = higher value, binding induced by LDV ligand
Sequence of Integrin beta-1 (Homo sapiens) + Integrin alpha-4 (Homo sapiens) (P05556 whole entry, looked up): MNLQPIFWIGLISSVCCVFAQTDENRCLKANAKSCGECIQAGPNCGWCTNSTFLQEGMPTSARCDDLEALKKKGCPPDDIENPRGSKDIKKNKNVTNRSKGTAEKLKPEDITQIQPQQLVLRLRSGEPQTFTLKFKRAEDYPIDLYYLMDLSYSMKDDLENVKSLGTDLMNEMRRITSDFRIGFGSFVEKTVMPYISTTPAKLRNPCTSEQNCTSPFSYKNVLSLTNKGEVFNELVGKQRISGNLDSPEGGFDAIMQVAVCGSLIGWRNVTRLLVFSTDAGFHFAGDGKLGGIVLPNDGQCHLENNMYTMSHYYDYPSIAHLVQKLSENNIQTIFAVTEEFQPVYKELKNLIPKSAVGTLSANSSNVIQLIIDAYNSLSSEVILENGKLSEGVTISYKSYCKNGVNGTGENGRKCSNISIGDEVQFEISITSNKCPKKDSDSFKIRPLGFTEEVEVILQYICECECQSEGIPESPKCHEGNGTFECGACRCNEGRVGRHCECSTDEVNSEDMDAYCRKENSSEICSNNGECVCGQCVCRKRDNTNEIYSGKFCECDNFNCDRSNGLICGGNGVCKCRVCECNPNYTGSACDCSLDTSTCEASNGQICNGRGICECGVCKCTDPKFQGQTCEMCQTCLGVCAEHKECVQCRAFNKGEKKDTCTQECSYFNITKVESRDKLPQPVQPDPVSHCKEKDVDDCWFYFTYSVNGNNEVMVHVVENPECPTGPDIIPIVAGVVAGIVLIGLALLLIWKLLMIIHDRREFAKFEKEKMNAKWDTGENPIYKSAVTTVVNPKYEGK
Sequence of Integrin beta-1 (Homo sapiens) + Integrin alpha-4 (Homo sapiens) (P13612 whole entry, looked up): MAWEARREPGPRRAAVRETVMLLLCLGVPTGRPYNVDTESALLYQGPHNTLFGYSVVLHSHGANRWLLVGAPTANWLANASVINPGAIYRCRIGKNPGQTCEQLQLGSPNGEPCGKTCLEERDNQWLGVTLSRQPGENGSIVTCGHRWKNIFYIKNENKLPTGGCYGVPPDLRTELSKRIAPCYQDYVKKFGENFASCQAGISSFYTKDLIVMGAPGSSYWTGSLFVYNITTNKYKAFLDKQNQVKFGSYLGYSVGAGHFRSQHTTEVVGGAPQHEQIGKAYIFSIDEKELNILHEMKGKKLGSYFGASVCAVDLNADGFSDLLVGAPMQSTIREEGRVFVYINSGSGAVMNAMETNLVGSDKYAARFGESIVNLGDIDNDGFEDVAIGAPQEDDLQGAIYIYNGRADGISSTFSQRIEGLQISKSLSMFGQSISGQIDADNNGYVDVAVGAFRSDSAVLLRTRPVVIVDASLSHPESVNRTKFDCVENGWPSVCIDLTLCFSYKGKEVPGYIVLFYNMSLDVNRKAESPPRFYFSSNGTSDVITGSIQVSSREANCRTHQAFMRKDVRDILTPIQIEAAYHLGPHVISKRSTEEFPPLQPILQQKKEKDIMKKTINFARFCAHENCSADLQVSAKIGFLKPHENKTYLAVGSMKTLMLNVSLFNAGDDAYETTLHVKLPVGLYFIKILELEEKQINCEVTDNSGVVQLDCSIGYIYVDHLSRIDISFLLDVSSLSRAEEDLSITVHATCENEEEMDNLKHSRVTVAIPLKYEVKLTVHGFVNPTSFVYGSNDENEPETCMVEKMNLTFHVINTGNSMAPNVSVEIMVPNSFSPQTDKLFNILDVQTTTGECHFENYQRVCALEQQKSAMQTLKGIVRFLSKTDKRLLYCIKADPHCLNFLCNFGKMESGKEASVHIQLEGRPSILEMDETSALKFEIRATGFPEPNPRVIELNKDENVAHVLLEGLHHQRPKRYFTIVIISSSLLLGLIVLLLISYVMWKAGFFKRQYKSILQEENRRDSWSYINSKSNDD

[8] = calorie-restriction mimetic ROS inhibitors, yeast – validation compound set, pilot screen (AID 2706;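 active = superoxide response below 65% of plate, a cut near 3 SD across the whole screen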;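 also: yeast exposed to compound for one week at 30 degrees C before staining; 100% = mean of all compound wells on the same plate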); settings: S. cerevisiae aging, superoxide DHE fluorescence; at 10 µM, stronger effect = lower value
[9] = target: Beta-adrenergic receptor kinase 1 (Homo sapiens) (UniProt P25098); assay: GRK2 binders displacing RNA aptamer, biochemical, validation, human GRK2, bead flow cytometry (AID 488806;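 active = aptamer binding inhibition above 30%, about 3 SD of noise from non-fluorescent compounds; inactive = inhibition at or below 30%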); settings: bead-bound GRK2, FAM-aptamer displacement, at 10 µM, stronger effect = higher value
Sequence of Beta-adrenergic receptor kinase 1 (Homo sapiens) (P25098 whole entry, looked up): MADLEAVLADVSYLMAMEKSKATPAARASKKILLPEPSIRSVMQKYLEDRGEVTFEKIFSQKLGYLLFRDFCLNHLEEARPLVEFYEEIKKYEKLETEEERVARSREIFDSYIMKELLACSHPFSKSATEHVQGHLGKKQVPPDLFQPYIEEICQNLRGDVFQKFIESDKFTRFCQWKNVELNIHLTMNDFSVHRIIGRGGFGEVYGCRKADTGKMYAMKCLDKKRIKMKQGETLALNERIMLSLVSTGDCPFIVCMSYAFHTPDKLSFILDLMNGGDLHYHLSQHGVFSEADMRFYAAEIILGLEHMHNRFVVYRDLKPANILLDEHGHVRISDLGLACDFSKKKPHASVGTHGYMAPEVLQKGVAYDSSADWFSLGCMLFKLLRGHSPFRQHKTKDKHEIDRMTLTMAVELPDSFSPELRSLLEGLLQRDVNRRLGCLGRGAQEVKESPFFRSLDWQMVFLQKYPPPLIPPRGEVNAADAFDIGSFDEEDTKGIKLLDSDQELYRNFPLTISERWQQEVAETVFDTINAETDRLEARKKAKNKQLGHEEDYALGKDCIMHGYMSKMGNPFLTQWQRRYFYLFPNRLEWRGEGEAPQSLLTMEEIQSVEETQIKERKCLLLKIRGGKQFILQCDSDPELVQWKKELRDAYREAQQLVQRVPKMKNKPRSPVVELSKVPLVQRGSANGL

[10] = target: AP-2 complex subunit beta (Homo sapiens) (UniProt P63010); assay: beta-arrestin/AP2 interaction blockers – biochemical, validation set, GST-AP2 beads, flow cytometry, pilot screen (AID 504541;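 active = inhibition above 54%, about 3 SD of non-fluorescent compounds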;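 also: AP2 carries R879A mutation and is captured from E. coli lysate; bead-bound FITC arrestin peptide fluorescence measuring arrestin peptide binding to AP2; 0% = DMSO wells and 100% = excess unlabeled arrestin peptide control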); settings: FITC arrestin peptide, at 10 µM, stronger effect = higher value, AP2 beta2 appendage fragment, R879A mutant
Sequence of AP-2 complex subunit beta (Homo sapiens) (P63010 whole entry, looked up, the tested form may be a part, one chain of several): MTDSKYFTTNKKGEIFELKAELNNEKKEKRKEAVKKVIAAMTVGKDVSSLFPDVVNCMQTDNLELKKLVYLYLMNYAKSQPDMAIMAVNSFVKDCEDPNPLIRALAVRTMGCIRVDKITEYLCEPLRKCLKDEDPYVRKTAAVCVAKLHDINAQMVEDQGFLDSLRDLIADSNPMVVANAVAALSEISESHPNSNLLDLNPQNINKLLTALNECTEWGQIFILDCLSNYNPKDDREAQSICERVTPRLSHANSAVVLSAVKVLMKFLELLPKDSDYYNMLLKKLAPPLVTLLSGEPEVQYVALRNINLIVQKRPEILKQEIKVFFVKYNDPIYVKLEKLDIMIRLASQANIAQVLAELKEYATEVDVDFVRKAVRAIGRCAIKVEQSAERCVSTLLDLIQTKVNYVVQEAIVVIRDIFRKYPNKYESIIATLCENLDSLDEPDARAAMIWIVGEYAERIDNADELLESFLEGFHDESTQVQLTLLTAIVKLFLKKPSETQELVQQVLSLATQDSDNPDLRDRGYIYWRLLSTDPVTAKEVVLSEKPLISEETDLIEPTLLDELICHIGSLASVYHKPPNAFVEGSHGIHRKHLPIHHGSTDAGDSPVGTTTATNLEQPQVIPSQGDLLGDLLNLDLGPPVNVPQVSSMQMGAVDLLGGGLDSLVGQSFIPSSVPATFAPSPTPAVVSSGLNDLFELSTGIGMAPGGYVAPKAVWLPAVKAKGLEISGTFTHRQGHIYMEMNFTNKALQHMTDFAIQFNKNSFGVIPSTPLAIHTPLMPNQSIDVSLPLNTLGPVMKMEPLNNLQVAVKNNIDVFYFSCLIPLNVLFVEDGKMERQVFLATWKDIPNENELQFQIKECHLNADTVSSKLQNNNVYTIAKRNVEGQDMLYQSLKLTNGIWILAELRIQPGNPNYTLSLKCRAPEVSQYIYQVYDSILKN

[11] = cytosolic pH regulators acting via V-ATPase – S. cerevisiae, pHLuorin, HTS validation (AID 504600; in the data active = response above about 15%;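 also: plate controls were DMSO for no effect and reference compound for full effect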); settings: V-ATPase proton transport, at 10 µM, stronger effect = higher value
[12] = test system: anti-desmoglein-3 scFv antibody binding to human DSG3; assay: blockers of pathogenic pemphigus antibody–desmoglein-3 binding – biochemical, validation compound set, bead-based, flow cytometry, pilot screen (AID 588368;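 active = binding below the plate cutoff, the plate median minus 3 SD, with a reading above zero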;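 also: signal is the median channel fluorescence of bead-bound GFP antibody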); settings: Protein G beads, DSG3-Fc, scFv-GFP binding, at 10 µM, stronger effect = lower value
[13] = Nile Red efflux blockade in pump-expressing yeast – validation compound set, multiplex, phenotypic, pilot screen (AID 588506);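 also: Nile Red retained in cells so higher fluorescence means more efflux inhibition; 0 = negative control wells and 1 = enniatin B 25 µM full block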; settings: S. cerevisiae pump-expressing triplex, Nile Red efflux flow cytometry; at 10 µM; stronger effect = higher value; the pumps come from Candida albicans
[14] = target: ATP-binding cassette sub-family B member 6 (Homo sapiens) (UniProt Q9NP58); assay: blockers of ABCB6-driven porphyrin uptake – K562-ABCB6 cells, flow cytometry, validation set, pilot screen (AID 588550;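 active = inhibition above the screen-wide mean plus 3 SD, about 51%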;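 also: 0% = DMSO wells and 100% = benzethonium chloride 70 µM positive control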); settings: K562-ABCB6 porphyrin accumulation, 1 h, at 10 µM, stronger effect = higher value
Sequence of ATP-binding cassette sub-family B member 6 (Homo sapiens) (Q9NP58 whole entry, looked up): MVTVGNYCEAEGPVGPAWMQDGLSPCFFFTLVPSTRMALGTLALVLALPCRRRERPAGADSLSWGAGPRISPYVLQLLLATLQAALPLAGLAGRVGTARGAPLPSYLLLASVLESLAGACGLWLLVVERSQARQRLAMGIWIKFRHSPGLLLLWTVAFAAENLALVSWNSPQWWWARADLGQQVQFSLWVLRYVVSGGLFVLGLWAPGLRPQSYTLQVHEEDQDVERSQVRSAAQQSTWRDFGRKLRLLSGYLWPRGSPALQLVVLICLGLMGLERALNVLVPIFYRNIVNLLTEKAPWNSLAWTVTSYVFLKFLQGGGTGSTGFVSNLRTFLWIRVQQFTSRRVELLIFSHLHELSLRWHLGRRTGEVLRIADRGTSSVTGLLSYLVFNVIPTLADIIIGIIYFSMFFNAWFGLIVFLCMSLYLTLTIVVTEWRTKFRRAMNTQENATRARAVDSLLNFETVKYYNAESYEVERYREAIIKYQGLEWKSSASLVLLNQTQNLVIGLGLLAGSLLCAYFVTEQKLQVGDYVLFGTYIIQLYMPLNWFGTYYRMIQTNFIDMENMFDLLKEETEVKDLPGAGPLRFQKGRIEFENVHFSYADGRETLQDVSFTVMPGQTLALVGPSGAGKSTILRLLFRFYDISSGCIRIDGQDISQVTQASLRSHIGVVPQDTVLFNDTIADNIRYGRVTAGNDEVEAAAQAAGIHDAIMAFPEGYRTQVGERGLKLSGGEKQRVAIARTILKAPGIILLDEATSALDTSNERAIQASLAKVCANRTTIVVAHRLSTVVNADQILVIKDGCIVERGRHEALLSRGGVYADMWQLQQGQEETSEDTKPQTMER

[15] = AML differentiation inducers, ER-HoxA9 marrow cells – cell-based, GFP/MAC1 double positive, flow cytometry, validation set, primary screen (AID 588685;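 active = differentiation response of at least 50%, scaled between solvent and reference control, from cells with both markers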;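 also: compound exposure lasts four days before antibody staining and flow analysis; 0% = DMSO wells and 100% = 5 µM fulvestrant positive control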); settings: stronger effect = higher value, normalized: vehicle 0, fulvestrant 100

Structure (SMILES): OC[C@H]1O[C@@H](n2cnc3c(NC4CCCC4)ncnc32)[C@H](O)[C@@H]1O
- percent of DMSO control GFP [1]: 96.8% (inactive)
- GFP response vs DMSO [2]: 98.9% (inactive)
- percent response of DMSO control [3]: 98.8% (inactive)
- GFP response vs DMSO [4]: 99.4% (inactive)
- GFP response, % of DMSO [5]: 98.4% (inactive)
- double positive events [6]: 52.6%
- vesicle binding response [6]: 139% (inactive)
- inhibition [7]: 6.29% (inactive)
- superoxide response (% of plate) [8]: 102% (inactive)
- aptamer binding inhibition [9]: 4% (inactive)
- inhibition [10]: 7.18% (inactive)
- response [11]: -1.41% (inactive)
- binding (% of control) [12]: 104% (inactive)
- efflux inhibition (fraction of control) [13]: 0.18 (inactive)
- inhibition [14]: 2% (inactive)
- differentiation response [15]: -8.27% (inactive)

Structure (SMILES): O=[N+]([O-])c1ccc2cn[nH]c2c1
- percent of DMSO control GFP [1]: 102% (inactive)
- GFP response vs DMSO [2]: 106% (inactive)
- percent response of DMSO control [3]: 102% (inactive)
- GFP response vs DMSO [4]: 93.3% (inactive)
- GFP response, % of DMSO [5]: 97.3% (inactive)
- double positive events [6]: 60.3%
- vesicle binding response [6]: 265% (inactive)
- inhibition [7]: 12.8% (inactive)
- superoxide response (% of plate) [8]: 97.5% (inactive)
- aptamer binding inhibition [9]: 1% (inactive)
- inhibition [10]: -5.23% (inactive)
- response [11]: -6.52% (inactive)
- binding (% of control) [12]: 98.2% (inactive)
- efflux inhibition (fraction of control) [13]: -0.05 (inactive)
- inhibition [14]: 10% (inactive)
- differentiation response [15]: -8.27% (inactive)

Structure (SMILES): COc1ccc(CCNC(=O)C(=O)Nc2ccc3c(c2)OCO3)cc1OC
- percent of DMSO control GFP [1]: 104% (inactive)
- GFP response vs DMSO [2]: 104% (inactive)
- percent response of DMSO control [3]: 107% (inactive)
- GFP response vs DMSO [4]: 101% (inactive)
- GFP response, % of DMSO [5]: 101% (inactive)
- double positive events [6]: 65.2%
- vesicle binding response [6]: 220% (inactive)
- inhibition [7]: -4.9% (inactive)
- superoxide response (% of plate) [8]: 96.1% (inactive)
- aptamer binding inhibition [9]: 5% (inactive)
- inhibition [10]: -11.2% (inactive)
- response [11]: 6.72% (inactive)
- binding (% of control) [12]: 94.1% (inactive)
- efflux inhibition (fraction of control) [13]: -0.16 (inactive)
- inhibition [14]: 10% (inactive)
- differentiation response [15]: -1.82% (inactive)

Structure (SMILES): C[C@@H]1C[C@H]2[C@@H]3CCC4=CC(=O)C=C[C@]4(C)[C@@]3(F)[C@@H](O)C[C@]2(C)[C@H]1C(=O)CO
- percent of DMSO control GFP [1]: 102% (inactive)
- GFP response vs DMSO [2]: 97.9% (inactive)
- percent response of DMSO control [3]: 109% (inactive)
- GFP response vs DMSO [4]: 81.3% (inactive)
- GFP response, % of DMSO [5]: 96.6% (inactive)
- double positive events [6]: 54.1%
- vesicle binding response [6]: 226% (inactive)
- inhibition [7]: -12.4% (inactive)
- superoxide response (% of plate) [8]: 107% (inactive)
- aptamer binding inhibition [9]: -2% (inactive)
- inhibition [10]: -3.18% (inactive)
- response [11]: -6.95% (inactive)
- binding (% of control) [12]: 97.8% (inactive)
- efflux inhibition (fraction of control) [13]: -0.12 (inactive)
- inhibition [14]: 6% (inactive)
- differentiation response [15]: -11.5% (inactive)

Structure (SMILES): Clc1ccc2c(c1)C(N1CCNCC1)=Nc1ccccc1O2
- percent of DMSO control GFP [1]: 107% (inactive)
- GFP response vs DMSO [2]: 106% (inactive)
- percent response of DMSO control [3]: 109% (inactive)
- GFP response vs DMSO [4]: 101% (inactive)
- GFP response, % of DMSO [5]: 105% (inactive)
- double positive events [6]: 64%
- vesicle binding response [6]: 200% (inactive)
- inhibition [7]: -42.2% (inactive)
- superoxide response (% of plate) [8]: 103% (inactive)
- aptamer binding inhibition [9]: -1% (inactive)
- inhibition [10]: 24.4% (inactive)
- response [11]: -1.95% (inactive)
- binding (% of control) [12]: 101% (inactive)
- efflux inhibition (fraction of control) [13]: -0.47 (inactive)
- inhibition [14]: 7% (inactive)
- differentiation response [15]: -8.27% (inactive)

Structure (SMILES): COc1ccccc1-c1ccc(/C=C2/C=C(CC(C)C)OC2=O)o1
- percent of DMSO control GFP [1]: 99.5% (inactive)
- GFP response vs DMSO [2]: 101% (inactive)
- percent response of DMSO control [3]: 93% (inactive)
- GFP response vs DMSO [4]: 105% (inactive)
- GFP response, % of DMSO [5]: 90.1% (inactive)
- double positive events [6]: 58.1%
- vesicle binding response [6]: 120% (inactive)
- inhibition [7]: -43.1% (inactive)
- superoxide response (% of plate) [8]: 103% (inactive)
- aptamer binding inhibition [9]: 2% (inactive)
- inhibition [10]: 2.34% (inactive)
- response [11]: 1.04% (inactive)
- binding (% of control) [12]: 99.5% (inactive)
- efflux inhibition (fraction of control) [13]: 0.75 (active)
- inhibition [14]: 5% (inactive)
- differentiation response [15]: -22.8% (inactive)

Structure (SMILES): Cc1ccccc1OCCSc1nc2ncnc(N)c2[nH]1
- percent of DMSO control GFP [1]: 97.3% (inactive)
- GFP response vs DMSO [2]: 105% (inactive)
- percent response of DMSO control [3]: 104% (inactive)
- GFP response vs DMSO [4]: 99.4% (inactive)
- GFP response, % of DMSO [5]: 103% (inactive)
- double positive events [6]: 51.9%
- vesicle binding response [6]: 163% (inactive)
- inhibition [7]: 8.15% (inactive)
- superoxide response (% of plate) [8]: 97.8% (inactive)
- aptamer binding inhibition [9]: 2% (inactive)
- inhibition [10]: -6.91% (inactive)
- response [11]: 3.1% (inactive)
- binding (% of control) [12]: 96.7% (inactive)
- efflux inhibition (fraction of control) [13]: 0.06 (inactive)
- inhibition [14]: 1% (inactive)
- differentiation response [15]: -8.27% (inactive)

Structure (SMILES): CCS(=O)(=O)CCn1c([N+](=O)[O-])cnc1C
- percent of DMSO control GFP [1]: 96.4% (inactive)
- GFP response vs DMSO [2]: 106% (inactive)
- percent response of DMSO control [3]: 95.9% (inactive)
- GFP response vs DMSO [4]: 94.3% (inactive)
- GFP response, % of DMSO [5]: 97.8% (inactive)
- double positive events [6]: 47.3%
- vesicle binding response [6]: 136% (inactive)
- inhibition [7]: 12.8% (inactive)
- superoxide response (% of plate) [8]: 108% (inactive)
- aptamer binding inhibition [9]: 8% (inactive)
- inhibition [10]: -4.86% (inactive)
- response [11]: 5.33% (inactive)
- binding (% of control) [12]: 99.1% (inactive)
- efflux inhibition (fraction of control) [13]: 0.18 (inactive)
- inhibition [14]: 4% (inactive)
- differentiation response [15]: -5.05% (inactive)

Structure (SMILES): COc1ccc(C2C(=O)c3ccccc3C2=O)cc1
- percent of DMSO control GFP [1]: 97.8% (inactive)
- GFP response vs DMSO [2]: 101% (inactive)
- percent response of DMSO control [3]: 102% (inactive)
- GFP response vs DMSO [4]: 111% (inactive)
- GFP response, % of DMSO [5]: 94.8% (inactive)
- double positive events [6]: 55.9%
- vesicle binding response [6]: 198% (inactive)
- inhibition [7]: 0.69% (inactive)
- superoxide response (% of plate) [8]: 96.8% (inactive)
- aptamer binding inhibition [9]: 1% (inactive)
- inhibition [10]: -15.3% (inactive)
- response [11]: -9.82% (inactive)
- binding (% of control) [12]: 95.6% (inactive)
- efflux inhibition (fraction of control) [13]: -0.24 (inactive)
- inhibition [14]: 4% (inactive)
- differentiation response [15]: -18% (inactive)
